Laboratory results taken from PubChem BioAssay (NCATS).

Experiment: qHTS profiling of the MIPE4 collection as inhibitors of Plasmodium falciparum (DD2) proliferation (AID 743345)
Settings: P. falciparum Dd2 in erythrocytes, SYBR Green DNA, 72 h; at 28.5 µM (top of the series) unless noted
Text: Plasmodium falciparum is a virulent malarial parasite that kills 1-2 million people worldwide each year. Transmitted by mosquitoes, the sporozoite form of the parasite enters the blood stream to infect hepatocytes, where they become merozoites that infect red blood cells (erythrocytes). Within erythrocytes, merozoites begin a […] cycle of growth and division, after which the parasite is released to infect new red blood cells. Gametocytes, which form within erythrocytes as well, circulate in the bloodstream and are ingested by the mosquito, thereby completing the life cycle. To profile malarial isolates for differential chemical responses and to identify inhibitors of malarial growth, an assay that measures P. falciparum growth and replication within erythrocytes was employed. This assay uses a DNA binding fluorescent dye (SYBR Green) to detect parasite DNA following cell lysis. Because mature erythrocytes lack DNA, only Plasmodium-derived DNA is detected.
The SYBR Green viability assay was adapted from a method described previously (Plouffe et al., 2008). For screening 3 ul culture medium was dispensed into 1536 well black clear bottom plates (Aurora Biotechnologies) using a Multidrop Combi (Thermo Fisher Scientific Inc.), 23 nL compounds in DMSO were added by a pin tool (Kalypsys), and 5 ul of erythrocytes infected with P. falciparum (0.3% parasitemia, 2.5% hematocrit final concentration) were added. The plates were incubated at 37 C in a humidified incubator in 5% CO2 for 72 h, and 2 ul lysis buffer (20 mM Tris HCl, 10 mM EDTA, 0.16% saponin, 1.6% triton X, 10X SYBR Green I supplied as 10,000X […] by Invitrogen) was added to each well. The plates were mixed for 25 sec with gentle shaking and incubated overnight at room temperature in the dark. The following morning, fluorescence intensity at 485(14) nm excitation and 535(25) nm emission wavelengths was measured on an EnVision (Perkin Elmer) plate reader. Plate reads were normalized relative to the control inhibitor (0.29 uM artemisinin) and vehicle (DMSO) wells present on each plate and then corrected by an algorithm using vehicle-only control plates at the beginning and end of the compound plate stack.

SMILES	parasite growth remaining, % of DMSO control (lower = more inhibition) [%]
CC1(C)S[C@H]2[C@H](NC(=O)[C@@H](N)c3ccc(O)cc3)C(=O)N2[C@@H]1C(=O)O	103
CC=CC[C@@H](C)C(=O)[C@H]1C(=O)N[C@@H](C(C)C)C(=O)N(C)CC(=O)N(C)[C@@H](CC(C)C)C(=O)N[C@@H](C(C)C)C(=O)N(C)[C@@H](CC(C)C)C(=O)N[C@@H](C)C(=O)N[C@H](C)C(=O)N(C)[C@@H](CC(C)C)C(=O)N(C)[C@@H](CC(C)C)C(=O)N(C)[C@@H](C(C)C)C(=O)N1C	93.4
CCn1c(C(=O)N(C2CC2)C2CC2)cc2c3c(ncn3C)c(Nc3cc(C)n(C)n3)nc21	12.4
COc1ccc(Cc2nccc3cc(OC)c(OC)cc23)cc1OC	11.3
CC(C)(C)NC(=O)Nc1cccc(Nc2ncc(F)c(NC(C)(C)CO)n2)c1	7.22
Cc1c(O)cccc1C(=O)N[C@@H](CSc1ccccc1)[C@H](O)CN1C[C@H]2CCCC[C@@H]2C[C@@H]1C(=O)NC(C)(C)C	36
CC(C)=CC[C@@H](O)C1=CC(=O)c2c(O)ccc(O)c2C1=O	5.8
O=c1cc(-c2ccccc2)oc2cc(O)c(O)c(O)c12	24.2
Cc1[nH]c(C=C2C(=O)Nc3ccc(S(=O)(=O)Cc4c(Cl)cccc4Cl)cc32)c(C)c1C(=O)N1CCC[C@H]1CN1CCCC1	8.07
CC(=O)Oc1cc2c(s1)CCN(C(C(=O)C1CC1)c1ccccc1F)C2 (stereo not given)	95.5
COc1ccc(-c2coc3cc(O)ccc3c2=O)cc1	8.21
O=C1NC(=O)C(=Cc2ccc(-c3ccc(F)cc3)o2)S1	93.7
CNC(=O)c1ccc2cc(C3(O)CCn4cncc43)ccc2c1 (stereo not given)	86.6
CC(C)(C)COc1ccc(-n2cc(C(=O)O)cn2)cc1C#N	90.1
C[N+](C)(C)CC(=O)O	96.1
NC(=O)[C@@H](CCC(F)(F)F)N(Cc1ccc(-c2ncon2)cc1F)S(=O)(=O)c1ccc(Cl)cc1	88.9
CCC(=O)O[C@]1(C(=O)CO)CC[C@H]2[C@@H]3CCC4=CC(=O)CC[C@]4(C)[C@@H]3CC[C@@]21C	93.6
CC1(C)CCC(CN2CCN(c3ccc(C(=O)NS(=O)(=O)c4ccc(NCC5CCOCC5)c([N+](=O)[O-])c4)c(Oc4cnc5[nH]ccc5c4)c3)CC2)=C(c2ccc(Cl)cc2)C1	76.7
COc1cc2c(cc1OC)CN(CCc1ccc(NC(=O)c3cc(OC)c(OC)cc3NC(=O)c3cnc4ccccc4c3)cc1)CC2	83.6
Cc1nc(N)sc1-c1ccnc(Nc2ccc(N3CCOCC3)cc2)n1	9.15

SMILES	parasite growth remaining, % of DMSO control (lower = more inhibition) [%]
NC1CCC(Nc2nc(Nc3ccc(C(=O)N4CCCCC4)cc3)c3ncn(-c4cccc(F)c4)c3n2)CC1 (stereo not given)	89.1
NC1=N[C@@]2(c3cc(NC(=O)c4ccc(F)cn4)ccc3F)COC[C@@H]2CS1	20.8
COc1cccc([C@@H](C)NCCCc2ccccc2Cl)c1	78.7
OC[C@H]1O[C@@H](Oc2cc(O)cc(C=Cc3ccc(O)cc3)c2)[C@H](O)[C@@H](O)[C@H]1O	120
N#CC1(c2ccc(NC(=O)c3cccnc3NCc3ccncc3)cc2)CCCC1	72.9
Nc1ncnc2c1nc(Cl)n2[C@@H]1O[C@H](CO)[C@@H](O)[C@@H]1O	109
CN(C[C@@H]1COCCO1)S(=O)(=O)Nc1ccc2ccc3ncc(-c4cnn(C)c4)cc3c(=O)c2c1	47.9
C[C@]12CCC3c4ccc(O)cc4CCC3C1CCC2=O (stereo not given in full)	75.4
CS(=O)(=O)N(Cc1ccco1)CC(O)Cn1c2ccccc2c2ccccc21 (stereo not given)	12.4
CN[C@@H](C)C(=O)N[C@H]1CN(C(=O)CC(C)C)CC[C@H]2CC[C@@H](C(=O)NC(c3ccccc3)c3ccccc3)N2C1=O	55
CCN(CC)CCOc1ccc(C(=C(Cl)c2ccccc2)c2ccccc2)cc1	9.72
CC(=NNC(=S)N1CCC1)c1ccccn1	5.88
COc1cc2nc(-c3ccc(N4CCN(C)CC4)cc3)nc(NCCN3CCOCC3)c2cc1OC	4.83
CC=CC(=O)N(CC)c1ccccc1C	104
CC(=O)N(C)C1(c2ccccc2)CCN(CCC[C@]2(c3ccc(Cl)c(Cl)c3)CCCN(C(=O)c3ccccc3)C2)CC1	7.14
Cc1ccc(F)c(NC(=O)Nc2ccc(-c3cccc4[nH]nc(N)c34)cc2)c1	37.7
N#Cc1ccc(NC(=O)Nc2ccccc2Br)c2n[nH]nc12	65.9
O=C(O)[C@H]1O[C@H](Oc2cc3oc(-c4ccccc4)cc(=O)c3c(O)c2O)[C@H](O)[C@@H](O)[C@H]1O	89
NS(=O)(=O)c1ccc(NC2=CC(=O)c3ccccc3C2=O)cc1	9.74
Cn1c(N2CCCCS2(=O)=O)nc(C(=O)NCc2ccc(F)cc2)c(O)c1=O	104
